High-throughput results: PubChem, several laboratories
Shown are actives, neighbours in structure and some others; about 4.1% of the full set was active somewhere.
DAX1 inh-1 – blocks DAX1 repression of SF-1 activated StAR promoter | 1.1% of 370,000 active | HEK293T StAR-luciferase reporter, SF-1/DAX-1 repression relief | AID 652010 | inhibition, % at 6.8 µM;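 active = inhibition above the mean over all tested compounds plus 3 SD, cut at about 3.6% in these data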;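 note: higher inhibition means more luminescence from relief of DAX-1 repression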
PolyA inhibitor – blocks polyadenylation in yeast reporter cells. S. cerevisiae SKY197-pL101 polyadenylation reporter, beta-gal luminescence; efflux-impaired pdr1/pdr3 knockout yeast; score 100 = 6 SD above DMSO. activity score, % at 12 µM. 0.02% of 300,000 active;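 active = lowest replicate activity score at least 50, where 100 means six control SD above control mean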;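 note: yeast exposed to compound for 9 h at 30 °C; higher score means more reporter readthrough which indicates perturbed polyadenylation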
DAX1 inh-2 – inhibitors of human orphan nuclear receptor DAX1 (NR0B1); HEK293 Gal4-DAX1 luciferase reporter, luminescence; 0.99% of 340,000 active; inhibition, % at 6.75 µM; P51843; AID 504766;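 active = inhibition above the mean over all tested compounds plus 3 SD, cut at about 4.2% in these data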;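 note: inhibition shows as a rise in luminescence from relieved DAX1 repression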
Target sequence (P51843 207-470 limits assumed): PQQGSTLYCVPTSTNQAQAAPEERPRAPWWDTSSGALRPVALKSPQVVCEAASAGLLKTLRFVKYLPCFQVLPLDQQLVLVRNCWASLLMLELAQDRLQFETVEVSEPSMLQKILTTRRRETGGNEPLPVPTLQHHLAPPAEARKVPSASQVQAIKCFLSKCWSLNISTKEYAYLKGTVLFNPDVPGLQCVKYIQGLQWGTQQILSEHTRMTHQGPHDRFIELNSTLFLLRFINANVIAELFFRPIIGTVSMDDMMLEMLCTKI
hcDAF-12 act – H. contortus DAF-12 activation, primary screen; HEK293 hcDAF-12 lit1-tk-luc reporter, luminescence; 0% DMSO, 100% Δ7-dafachronic acid; activation, % at 6.8 µM; 1.4% of 370,000 active; AID 652067;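 active = activation above the mean of all tested compounds plus 3 SD, cut at about 5.5% in these data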
hgDAF-12 ag – hgDAF-12 agonism, primary luciferase screen; HEK293 GAL4-hgDAF12 UAS-luciferase reporter, agonist luminescence; normalized to butyrate control; activation, % at 6.8 µM; 1.8% of 370,000 active; AID 687014;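 active = activation above a cutoff set at the mean of all screened compounds plus 3 SD, cut at about 10% in these data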
ssDAF-12 act – S. stercoralis DAF-12 activation, primary screen; HEK293 ssDAF-12/GRIP1 lit1-tk-luc reporter, luminescence; % of 3 µM dafachronic acid response; activation, % at 6.8 µM; 1% of 370,000 active;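 active = activation above the mean over all tested compounds plus 3 SD, cut at about 0.9% in these data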
Numbers stand for hits; 0 = inactive; - = no result shown.

SMILES	DAX1 inh-1	PolyA inhibitor	DAX1 inh-2	hcDAF-12 act	hgDAF-12 ag	ssDAF-12 act
OC[C@H]1O[C@H](OCc2ccccc2)[C@H](O[C@@H]2OC[C@@H](O)[C@H](O)[C@H]2O)[C@@H](O)[C@@H]1O	0	0	6.3	0	0	0
COc1ccc(OC)c(-c2nnc(SCC(=O)N3CCCC3)o2)c1	0	0	4.9	0	0	0
CC(=O)Nc1nc(-c2ccc3ccccc3c2)cs1	0	0	0	0	12.9	0
COc1ccc(CCNC(=O)COC(=O)c2cc3ccccc3oc2=O)cc1OC	0	-	0	0	0	1.4
COC(=O)[C@]12C[C@H](CC(=O)NCc3ccccc3)C(=O)N(Cc3ccccc3)C1=C[C@H](C(C)(C)C)O[C@@H]2C	0	-	-	0	0	0
COc1ccccc1CNC(=O)CSc1ccccc1	0	0	0	0	11	0
O=C(c1cccs1)c1coc2ccc(O)cc12	0	0	0	0	12	0
CCN(C)C(=O)CN1C(=O)C2CCCCN2C(=O)c2ccccc21 (stereo not drawn)	0	-	-	0	0	0
CCOc1ccc(-n2c(=O)c3ccccc3c3ccccc3c2=O)cc1	0	0	4.9	0	0	0
O=C(Nc1ccc(Nc2ccccc2)cc1)N1CCOCC1	0	0	0	0	0	0
CCN(CC)C(=O)O[C@H]1CC[C@@]23CCCN2C(=O)CCC[C@H]3[C@H]1C	-	-	-	0	0	0
COc1ccc(-c2csc(NC(=O)c3ccoc3C)n2)cc1	0	0	0	0	11	0
CCOC(=O)CCc1c(C)nc(SCC(=O)O)c(C#N)c1C	0	0	0	0	0	0
Cc1ccc2c(Cl)c(C(=O)Nc3cc(C)on3)sc2c1	0	0	5.2	0	0	0
Cc1cc(C)n(-c2nc3ccccc3c3nc(C)nn23)n1	0	0	0	0	0	0
COc1cccc(C2NC(=S)NC(C)=C2C(C)=O)c1 (stereo not drawn)	0	-	-	0	0	0
CCN(CC)CCCNC(=O)C(C)n1c2ccccc2c2nc(=O)cc(C)n21 (stereo not drawn)	0	0	5.4	0	0	0
Cn1cc(Br)c(C(=O)Nc2c(F)c(F)c(F)c(F)c2F)n1	0	0	0	0	0	0
CCCCOc1ccc(C(=O)NC2CCCCN(C(C)C)C2=O)cc1 (stereo not drawn)	0	-	-	0	0	0
O=C(CSc1nnc(Cc2cccs2)n1-c1ccccc1)Nc1ccccc1-c1ccccc1	0	-	-	0	0	0
CCOC(=O)C1=CCN(S(=O)(=O)c2ccccc2)C1c1ccccc1 (stereo not drawn)	0	-	-	0	0	0
CC1(C)CC(=O)C2=C(C1)NC1=C(C(=O)c3ccccc31)C2c1ccc(Cl)cc1 (stereo not drawn)	0	0	0	6.4	0	0
COc1cccc(OCc2cc(C(=O)N3CCNC(=O)C3Cc3ccccc3)no2)c1 (stereo not drawn)	4.2	0	0	0	0	0
CC1(C)CC(=O)C(c2c[nH]c3ccccc23)C(=O)C1	0	0	0	0	0	0
O=C(/C=C/c1ccccc1Cl)Nc1cccc(S(=O)(=O)NC2=NCCCCC2)c1	0	0	0	0	0	0
SMILES	DAX1 inh-1	PolyA inhibitor	DAX1 inh-2	hcDAF-12 act	hgDAF-12 ag	ssDAF-12 act
Cc1ccc(N2CC(=O)N(NC(=O)CN3CCN(c4ccccc4)CC3)CC2=O)cc1	0	0	0	0	0	0
O=c1oc2ccccc2n1CSc1nc2ccccc2s1	0	0	0	0	11	0
CCN1CCN(C(=O)CN2C(=O)c3ccccc3S2(=O)=O)CC1	3.8	0	0	0	0	0
O=C(NCCc1cccs1)C1CC(c2ccc([N+](=O)[O-])cc2)=NO1 (stereo not drawn)	0	0	0	5.8	0	0
COc1ccc(CCNC(=O)c2cnccn2)cc1	0	0	0	0	0	0
CCCCc1ccc(NC(=O)C(=O)NCCN2CCN(C(=O)c3ccc([N+](=O)[O-])cc3)CC2)cc1	0	0	0	0	0	0
CCCCOc1ccc(C(=O)NCCc2ccccc2)cc1	0	0	0	0	0	1.1
Cc1ccc(-n2c(SC/C=C/c3ccccc3)nnc2-c2ccco2)cc1	0	-	-	0	0	0
S=C(Nc1cc(Cl)cc(Cl)c1)NC(c1ccccc1)c1ccccc1	-	-	-	0	0	0
O=C(NCc1ccccc1)OCCN1C(=O)CCC12CCCCC2	0	-	-	0	0	0
Cc1cc(=O)nc2c3ccccc3n(CC(=O)NCCCN3CCOCC3)n12	-	0	0	-	-	-
CCCCc1c(-c2ccccc2OC)ncn1Cc1cc(F)ccc1F	0	-	-	0	0	0
CC(=O)c1ccc(NC(=O)C2Cc3ccccc3CN2C(=O)c2ccccc2)cc1 (stereo not drawn)	0	0	0	6.0	0	0
